Screens as filed in PubChem BioAssay.
VLA-4 inh: inhibition in human VLA-4 binding assay, primary screen, VLA-4 allosteric modulator project, MLPCN library, flow cytometry, VLA-4 expressing cells. Integrin alpha-4 (Homo sapiens), P13612. ligand binding flow cytometry. inhibition, % (about 7 µM as worked out from the volumes in the protocol). hit rate 0.2% among 330,000. AID 2557, 2010; in the data active means inhibition above about 50%
Target sequence (P13612 whole entry, looked up): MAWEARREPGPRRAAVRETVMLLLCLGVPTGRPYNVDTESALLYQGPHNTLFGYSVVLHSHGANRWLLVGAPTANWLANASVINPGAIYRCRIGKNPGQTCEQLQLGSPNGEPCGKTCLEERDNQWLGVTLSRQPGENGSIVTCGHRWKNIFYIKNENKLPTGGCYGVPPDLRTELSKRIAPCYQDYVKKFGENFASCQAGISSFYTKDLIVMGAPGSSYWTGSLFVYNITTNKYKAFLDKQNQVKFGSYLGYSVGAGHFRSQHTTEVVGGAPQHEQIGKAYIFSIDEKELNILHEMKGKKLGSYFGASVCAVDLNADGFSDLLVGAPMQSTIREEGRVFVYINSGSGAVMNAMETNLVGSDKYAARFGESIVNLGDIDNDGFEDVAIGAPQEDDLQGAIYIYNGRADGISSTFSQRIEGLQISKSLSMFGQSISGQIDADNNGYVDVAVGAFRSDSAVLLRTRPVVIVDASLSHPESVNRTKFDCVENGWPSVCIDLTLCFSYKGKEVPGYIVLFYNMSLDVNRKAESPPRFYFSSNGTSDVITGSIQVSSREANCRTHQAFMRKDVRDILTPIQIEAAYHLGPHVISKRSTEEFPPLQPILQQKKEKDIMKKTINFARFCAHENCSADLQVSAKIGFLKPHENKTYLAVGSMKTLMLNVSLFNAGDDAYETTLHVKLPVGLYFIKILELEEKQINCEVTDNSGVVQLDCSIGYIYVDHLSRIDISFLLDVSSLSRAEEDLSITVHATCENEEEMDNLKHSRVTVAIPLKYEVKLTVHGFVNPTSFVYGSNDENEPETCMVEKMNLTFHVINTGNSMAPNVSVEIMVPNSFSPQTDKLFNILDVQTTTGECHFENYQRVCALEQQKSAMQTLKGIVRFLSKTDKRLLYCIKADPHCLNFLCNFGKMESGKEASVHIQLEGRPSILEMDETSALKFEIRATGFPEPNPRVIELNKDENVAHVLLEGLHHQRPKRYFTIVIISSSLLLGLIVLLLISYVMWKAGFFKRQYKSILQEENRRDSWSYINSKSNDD
NTR1 ag: agonists of human NTR1, primary screen, imaging, U2OS cells, beta-arrestin-GFP, high content | NTR1-U2OS beta-arrestin-GFP spot imaging, agonist mode | activation, % at 20 µM | hit rate 0.17% among 330,000 | AID 493036, 2011;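 active means activation at or above 40% of the spot to cytoplasm intensity ratio, with at least 20 cells analyzed; inconclusive means wells under 20 cells, flagged as cytotoxic or low count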
A1 inh: caspase 3/7 activation in MEF A1-2A-BIM cells, primary screen, A1 inhibitor project, cell-based, luminescence, HTS; Caspase-Glo 3/7 luminescence, 3 h; percent of clofoctol response, vehicle zero; caspase activation, % (test concentration not listed); hit rate 0.066% among 330,000;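 active means over half of replicate activation scores above 10%, or exactly half above 10 with the replicate mean above 10; inconclusive means replicate mean below 10 yet half the replicates above 10; inactive means over half of replicates below 10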
GRK2 inh: compounds blocking aptamer binding on GRK2 – biochemical, human GRK2, bead flow cytometry, HTS, primary screen; inhibition of aptamer binding, % at 10 µM; Beta-adrenergic receptor kinase 1 (Homo sapiens), P25098; FAM-aptamer displacement from GRK2; AID 488847, 2010; hit rate 0.59% among 330,000;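 active means inhibition of aptamer binding above 40%, roughly 3 SD of noise, on plates passing a quality check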;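 further: median bead fluorescence of bound FAM aptamer so fluorescent compounds give negative values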
B2AR ag: beta2AR agonists driving receptor internalization, primary screen, cell-based, FAP fluorogen, flow cytometry; Beta-2 adrenergic receptor (Homo sapiens), P07550; Am2.2-beta2AR cells; response, % (concentration not given with the values); hit rate 0.43% among 340,000;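 active means response above a set limit, near 3 SD of response in nonfluorescent compounds, cut at about 42% in these data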
NTR1 ag conf: NTR1 agonists, single-dose retest, confirmation, imaging, U2OS cells, beta-arrestin-GFP, single concentration; shares compounds with NTR1 ag; NTR1-U2OS beta-arrestin-GFP translocation imaging; activation, % at 20 µM; hit rate 38% among 480; AID 504550, 2011;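 active means mean activation at 20 µM of at least 40%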
A number is an active result; 0 = inactive; ? = inconclusive; - = not tested or not shown. Sampled rows, rich in hits. Any-hit rate of the full collection: about 1.3%.

SMILES | VLA-4 inh | NTR1 ag | A1 inh | GRK2 inh | B2AR ag | NTR1 ag conf
CCN(C(=O)COC(=O)c1cccc(S(=O)(=O)N(C)C)c1)c1c(N)n(Cc2ccccc2)c(=O)[nH]c1=O | - | - | - | - | 0 | -
Cc1ccc2c(c1)Oc1ccc([N+](=O)[O-])cc1C(=O)N2 | 0 | 0 | 0 | 0 | 0 | -
CCOc1cccc(C(=O)Nc2ccc(NC(=O)c3cc4ccccc4o3)c(OC)c2)c1 | 0 | 0 | 0 | 0 | 0 | -
O=[N+]([O-])c1ccc(Nc2c3ccccc3nc3ccccc23)cc1 | - | 44 | - | - | 0 | 0
O=C(CCS(=O)(=O)c1ccccc1)Nc1cccc(-c2nc3ccccc3s2)c1 | 0 | 49 | 0 | 0 | 0 | 0
COCC(=O)N[C@@H]1c2cc(OC)c(OC)cc2C[C@H]1OCc1ccccc1 | - | 0 | - | 0 | 0 | -
CCN(CC(=O)Nc1c(F)cccc1F)C(=O)Cc1ccc2c(c1)CCC2 | 0 | 0 | 0 | 0 | 0 | -
Cc1cccc(N=C2NC(=O)/C(=C/c3cccn3C)S2)c1 | 0 | 0 | 0 | 0 | 0 | -
CC(=O)Nc1ccc(Nc2nc(C)c([N+](=O)[O-])c(Nc3ccccc3)n2)cc1 | 0 | 46 | 0 | 0 | 0 | 0
CN1CCN(CC(=O)Nc2ccccc2C(F)(F)F)CC1 | 0 | 0 | 0 | 0 | 0 | -
CC1=NNC(=O)/C1=C\c1cn(-c2ccccc2)nc1-c1cccs1 | 0 | 83 | 16 | 0 | 106 | 96
Clc1ccc(C2=Nn3c(nnc3-c3cc(-c4ccccc4)n[nH]3)SC2)cc1 | 0 | 47 | 0 | 0 | 0 | 48
CCOC(=O)C(=O)NC1CC=CCC1c1ccc2c(c1)OCO2 (stereo unspecified) | - | - | - | - | 0 | -
CC[C@]12C(=O)N(C)C[C@H]([C@@H]3C(=O)N(C)C(=O)[C@@H]31)N2C(=O)c1ccc(F)cc1 | - | - | - | - | 0 | -
COc1cccc(OC)c1C(=O)Oc1ccc2c(c1)O/C(=C\c1ccncc1)C2=O | 0 | 52 | 0 | 0 | 0 | 56
O=C(c1ccc(NC2=NC3CS(=O)(=O)CC3S2)cc1)N1CCN(c2ccccc2F)CC1 (stereo unspecified) | 0 | 0 | 0 | 0 | 0 | -
O=C1NN(c2ccccc2)C(=O)/C1=C/c1ccc(-c2ccc(Cl)c(C(=O)O)c2)o1 | - | - | - | - | 0 | -
Cc1ccc(N(Cc2ccccc2)C(=O)c2ccc(Cl)c(S(=O)(=O)N3CCOCC3)c2)cc1 | 0 | 0 | 0 | 0 | 0 | -
COC(=O)c1ccc2c(c1)C(C)(C)C(/C=C/c1ccccc1O)=[N+]2C | 0 | 50 | ? | 0 | 62 | 51
O=[N+]([O-])c1ccc(Cl)c(S(=O)(=O)NCCc2ccccn2)c1 | 0 | 0 | 0 | 0 | 0 | -
CCCCNc1c(-c2cccc(-c3cc(C(C)=O)cs3)c2)nc2ccc(C)cn12 | 0 | 41 | 0 | 0 | 0 | 0
CCCCn1c(N)c(-c2nc3ccccc3s2)c2c([N+](=O)[O-])nn(C)c(=O)c21 | 0 | 61 | 0 | 0 | 0 | 0
CC(C)(C)OC(=O)NCc1ccc(CNC(=O)c2[nH]cnc2C(=O)NCC(=O)OCc2ccccc2)cc1 | 0 | 56 | 0 | 0 | 0 | 0
Cc1cccc(-c2nc(Nc3cccc(O)c3)c3ccccc3n2)c1 | 0 | 53 | 0 | 0 | 0 | 0
C[C@H]1C=CC(=O)O[C@H]1c1ccccc1 | 0 | 41 | 0 | 0 | 0 | 0
SMILES | VLA-4 inh | NTR1 ag | A1 inh | GRK2 inh | B2AR ag | NTR1 ag conf
CCN(CC)C(=O)Oc1ccc2ccccc2c1Br | 0 | 0 | 0 | 0 | 0 | -
Cc1ccc(CNS(=O)(=O)c2ccc3c(c2)C(C)(C)C(=O)N3C)cc1 | 0 | 0 | 0 | 0 | 0 | -
Cc1occc1C(=O)NNC(=S)Nc1ccccc1C(F)(F)F | 0 | 0 | 0 | 0 | 0 | -
CC(C)(C)OC(=O)N1Cc2ccccc2C[C@H]1C(=O)NCC(=O)NC1CCCCC1 | 0 | 0 | 0 | 0 | 0 | -
Cc1ccc(-c2csc(-c3c[nH]c4ccccc34)n2)c(C)c1 | 0 | 46 | 0 | 0 | 0 | 0
COc1ccc(Cl)cc1NC(=O)C(C)OC(=O)Cn1cc(C(F)(F)F)ccc1=O (stereo unspecified) | 0 | 0 | 0 | 0 | 0 | -
